Source: PubChem BioAssay (NCI)
Compounds without any hit were thinned out: in the full panel of roughly 83,000, 20% have a hit.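 Plates (96-well) were seeded with cells, treated with compound at one concentration, and incubated for 48 hours before percent growth was determined.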 A number with no mark means an inactive call. Calls of active or inactive are those of the source. Rule for the calls: active = growth percent below 10; inactive = the rest.

Columns and labels:
Assay in all cases: NCI-60 one-dose screen, 48 h (100 = growth as untreated, 0 = no growth, -100 = all killed)
Conditions in all cases: 10 µM unless noted
[1] = test system: SK-MEL-2 melanoma
[2] = test system: EKVX NSCLC
[3] = test system: SN12C renal
[4] = test system: UO-31 renal
[5] = test system: TK-10 renal
[6] = test system: ACHN renal
[7] = test system: CAKI-1 renal
[8] = test system: A498 renal
[9] = test system: CCRF-CEM leukemia
[10] = test system: MOLT-4 leukemia
[11] = test system: SR leukemia
[12] = test system: RPMI-8226 leukemia
[13] = test system: OVCAR-8 ovarian
[14] = test system: OVCAR-5 ovarian
[15] = test system: OVCAR-4 ovarian
[16] = test system: SK-OV-3 ovarian
[17] = test system: IGROV1 ovarian
[18] = test system: OVCAR-3 ovarian
[19] = test system: HS 578T breast
[20] = test system: NCI/ADR-RES ovarian

| SMILES | growth [1] | growth [2] | growth [3] | growth [4] | growth [5] | growth [6] | growth [7] | growth [8] | growth [9] | growth [10] | growth [11] | growth [12] | growth [13] | growth [14] | growth [15] | growth [16] | growth [17] | growth [18] | growth [19] | growth [20] |
| --- | --- | --- | --- | --- | --- | --- | --- | --- | --- | --- | --- | --- | --- | --- | --- | --- | --- | --- | --- | --- |
| COc1ccc(/C=C/C(=O)c2c(O)c(C)c(O)c3c2OC2=CC(O)=C(C(C)=O)C(=O)[C@]23C)cc1 | -54.6% (active) | -2.89% (active) | -31.3% (active) | -22.5% (active) | -9.84% (active) | 0.0747% (active) | 6.28% (active) | -56.2% (active) | -29.9% (active) | -27.9% (active) | -17.6% (active) | -28.9% (active) | -14.9% (active) | 7.96% (active) | 12.1% | -24.9% (active) | -8.12% (active) | -20.5% (active) | -9.2% (active) | -13.5% (active) |
| COc1cc(C#N)cc(OC)c1OCCN(CCOc1c(OC)cc(C#N)cc1OC)S(=O)(=O)c1ccc(C)cc1 | 75% | 108% | 111% | 45.5% | 140% | 97.5% | 109% | 107% | 103% | 97.6% | 106% | 90.6% | 54.1% | 108% | 107% | 119% | 77.3% | 118% | 99% | 95.9% |
| O=C(O)c1cccc2c1-c1ccccc1C2=O | 98.4% | 90.3% | 84.2% | 94.3% | 91.1% | 94.4% | 65.1% | 96.1% | 84.2% | 99.4% | 94.2% | 124% | 103% | 92.2% | 105% | 103% | 85% | 102% | 97.7% | 100% |
| CCOC(=O)C(C#N)C1CCCCC1 (stereo not given) | 107% | 94.9% | 79.6% | 91.1% | 91.5% | 99.4% | 75.5% | 117% | 87.2% | 79.3% | 84.3% | 99.1% | 103% | 99.8% | 118% | 109% | 101% | 96.9% | 122% | 98.5% |
| CS(=O)(CCCCN=C=S)=NC(=O)c1c(F)c(F)c(F)c(F)c1F (stereo not given) | 88.3% | 99% | 90.9% | 90% | 76.9% | 49.6% | 96.3% | 88.8% | 73.5% | 82.5% | 23.1% | -3.75% (active) | 97.3% | 100% | 112% | 97.3% | 106% | 102% | 88.7% | 103% |
| OC(c1cc(-c2ccccc2)nc2ccc(Cl)cc12)C1CCCCN1 (stereo not given) | 89.2% | 63% | 66.3% | 20.5% | 71.3% | 22.1% | 34.3% | 64.6% | 64.6% | 27.5% | -25.8% (active) | 13.1% | 33.1% | 58.8% | 79% | 89.1% | 53.4% | 67.5% | 61.6% | 68.5% |
| Nc1cccc(-c2nc3sccn3c2-c2ccnc(NCCCNS(=O)(=O)c3ccc(C(F)(F)F)cc3)n2)c1 | -21.7% (active) | 21.1% | 12.8% | -8.25% (active) | 47.5% | 6.33% (active) | 18.3% | 11.2% | 6.17% (active) | -29.6% (active) | 15.5% | -29.7% (active) | 7.14% (active) | 40.9% | -1% (active) | 23.8% | 4.78% (active) | 6.08% (active) | 12.3% | 0.058% (active) |
| O=C(O)c1ccc2c(c1Sc1ccccc1)C(=O)c1ccccc1C2=O | 90.5% | 36.1% | 96.6% | 77% | 86.5% | 95.3% | 84.4% | 114% | 91.9% | 113% | 95.6% | 106% | 105% | 101% | 92.9% | 101% | 92.2% | 89.6% | 114% | 105% |
| CC(=O)C1=C(O)C=C2Oc3c(C(=O)/C=C/c4cc(Cl)cc(Cl)c4)c(O)c(C)c(O)c3[C@]2(C)C1=O | -62.8% (active) | -15.6% (active) | -31.8% (active) | -15.1% (active) | -17.4% (active) | -12.4% (active) | 2.74% (active) | -57.7% (active) | -22% (active) | -25.3% (active) | -20.5% (active) | -22.1% (active) | -24.3% (active) | 0.163% (active) | 8.73% (active) | -24.4% (active) | -13.8% (active) | -28.6% (active) | -16.6% (active) | -40.9% (active) |
| CCCC(=O)Oc1ccc(/C(=C(/CC)Cc2ccccc2)c2ccc(OCCN3CCCC3)cc2)cc1 | 103% | 81.4% | 99.4% | 66.5% | 87.8% | 87.3% | 85.2% | 71.9% | 84.4% | 51.6% | 1.36% (active) | 33.3% | 96.4% | 84.2% | 68.4% | 97% | 74% | 74.1% | 82.7% | 69.9% |
| C=C1CC[C@@H]2[C@](C)(COC(C)=O)[C@H](OC(C)=O)CC[C@@]2(C)[C@@H]1CC(Nc1ccc(S(=O)(=O)Nc2nc(C)cc(C)n2)cc1)C1=CCOC1=O (stereo not given in full) | 88.5% | 74.5% | 38.2% | 71.2% | 111% | 71.6% | 74% | 85.3% | 2.96% (active) | 24.6% | 22.2% | 2.24% (active) | 62% | 103% | 65% | 112% | 81.5% | 44.8% | 99.8% | 66.6% |
| CC(=O)C1=C(O)C=C2Oc3c(C(=O)/C=C/c4cc(C(F)(F)F)cc(C(F)(F)F)c4)c(O)c(C)c(O)c3[C@]2(C)C1=O | -49.7% (active) | -33.9% (active) | -34.1% (active) | -31.4% (active) | -32.5% (active) | -75.7% (active) | 5.35% (active) | -87.7% (active) | -18.1% (active) | -14.1% (active) | -29.3% (active) | -18.8% (active) | -29.1% (active) | -6.52% (active) | 12.5% | -32.9% (active) | -6.87% (active) | -50.5% (active) | -12.2% (active) | -48.2% (active) |
| CC/C=C\C[C@H](O)C/C=C1/C(=O)C=C[C@@H]1C/C=C\CCCC(=O)NC(C)C | 28.8% | 28.4% | -11.1% (active) | -61.8% (active) | -0.347% (active) | -82.5% (active) | -0.696% (active) | 98.5% | -13% (active) | -17.7% (active) | -24.9% (active) | -5.29% (active) | -12.5% (active) | 41.6% | 35.6% | 21.4% | 14.8% | -6.93% (active) | 46.6% | 15.9% |
| O=C(CN1CCN(c2cc3c(cc2F)c(=O)c(C(=O)O)cn3C2CC2)CC1)Nc1cc(=O)[nH]c(=O)[nH]1 | 107% | 92% | 97.7% | 79.7% | 100% | 100% | 95.4% | 100% | 109% | 102% | 102% | 108% | 101% | 96.4% | 113% | 110% | 96.4% | 113% | 95.6% | 102% |
| COc1ccc(-n2cc(-c3ccccc3)c3c(SCC(=O)N/N=C/c4ccc([N+](=O)[O-])cc4)ncnc32)cc1 | 98.1% | 97% | 102% | 79.4% | 108% | 105% | 89.7% | 108% | 104% | 108% | 108% | 108% | 103% | 99.2% | 102% | 109% | 108% | 105% | 105% | 91.3% |
| C/C(=C(/c1ccc(O)cc1)c1ccc(OCCN2CCCC2)cc1)c1ccccc1 | 63.1% | 62.5% | 72.4% | 55.3% | 79.6% | 68.5% | 65.1% | 80.5% | 60.7% | -1.64% (active) | -11.3% (active) | 11.9% | 83% | 80.5% | 54.5% | 80.1% | 76.1% | 74% | 66.8% | 62.9% |
